These results are taken from PubChem BioAssay AID1347165 (National Center for Advancing Translational Sciences (NCATS), 2019).

The structures appear in SMILES notation. Hit rate of the full screen: of about 220,000 compounds, about 5,700 (2.6%) were called active. Entries that show only a call come without a potency. Not shown: some 18% with an inconclusive outcome. This is one part of a sample in which actives are shown more often than they occur. The call rests on the fitted dose curve; in most records, active means well fitted inhibition curve with a large enough effect; inconclusive means small, poorly fitted or top-dose-only effect; inactive means no such curve, though single readings can be large or run the other way.
Potency means the concentration at half of the fitted maximal effect.

Lysine-specific demethylase 5B (Homo sapiens), sequence (Q9UGL1 whole entry, looked up): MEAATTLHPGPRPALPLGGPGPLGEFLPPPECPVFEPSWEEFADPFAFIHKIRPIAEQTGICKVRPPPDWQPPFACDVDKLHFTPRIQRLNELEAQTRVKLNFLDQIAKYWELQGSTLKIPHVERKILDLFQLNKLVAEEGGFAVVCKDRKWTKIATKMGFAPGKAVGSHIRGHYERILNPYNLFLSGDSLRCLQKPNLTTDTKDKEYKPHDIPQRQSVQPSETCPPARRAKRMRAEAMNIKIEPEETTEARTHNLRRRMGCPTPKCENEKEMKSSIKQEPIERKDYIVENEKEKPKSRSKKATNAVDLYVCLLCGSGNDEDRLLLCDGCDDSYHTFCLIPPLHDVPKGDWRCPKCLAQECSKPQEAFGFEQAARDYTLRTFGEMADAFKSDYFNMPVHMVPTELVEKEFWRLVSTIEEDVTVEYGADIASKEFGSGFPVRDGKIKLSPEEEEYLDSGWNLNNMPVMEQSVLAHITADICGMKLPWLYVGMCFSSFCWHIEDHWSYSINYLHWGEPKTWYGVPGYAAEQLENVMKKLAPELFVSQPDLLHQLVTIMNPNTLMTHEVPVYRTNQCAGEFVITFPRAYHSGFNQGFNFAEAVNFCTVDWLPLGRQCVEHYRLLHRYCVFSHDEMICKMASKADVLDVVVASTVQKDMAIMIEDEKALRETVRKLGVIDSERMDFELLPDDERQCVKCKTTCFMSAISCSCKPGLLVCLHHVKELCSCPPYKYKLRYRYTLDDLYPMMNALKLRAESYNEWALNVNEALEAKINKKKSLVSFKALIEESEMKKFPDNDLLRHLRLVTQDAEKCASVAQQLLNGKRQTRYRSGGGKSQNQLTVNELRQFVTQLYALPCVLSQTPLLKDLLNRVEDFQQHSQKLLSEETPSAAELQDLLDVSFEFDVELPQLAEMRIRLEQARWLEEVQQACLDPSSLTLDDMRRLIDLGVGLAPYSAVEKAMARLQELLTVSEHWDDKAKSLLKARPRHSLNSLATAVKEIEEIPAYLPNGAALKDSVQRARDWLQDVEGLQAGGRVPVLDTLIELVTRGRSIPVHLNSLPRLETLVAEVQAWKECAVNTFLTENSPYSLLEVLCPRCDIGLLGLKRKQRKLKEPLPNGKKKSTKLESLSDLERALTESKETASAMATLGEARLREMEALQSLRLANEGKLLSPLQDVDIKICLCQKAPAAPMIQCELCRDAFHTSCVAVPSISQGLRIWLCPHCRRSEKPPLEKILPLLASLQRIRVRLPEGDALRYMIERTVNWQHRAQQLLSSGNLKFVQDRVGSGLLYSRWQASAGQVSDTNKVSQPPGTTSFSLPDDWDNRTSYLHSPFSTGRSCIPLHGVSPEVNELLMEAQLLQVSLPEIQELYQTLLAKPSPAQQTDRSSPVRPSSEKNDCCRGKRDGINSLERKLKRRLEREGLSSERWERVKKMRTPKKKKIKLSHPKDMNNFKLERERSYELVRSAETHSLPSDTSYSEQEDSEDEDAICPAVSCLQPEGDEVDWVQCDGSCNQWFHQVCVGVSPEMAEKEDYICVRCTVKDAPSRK

The assay concerns the target Lysine-specific demethylase 5B (Homo sapiens) (UniProt Q9UGL1). Kind of assay: Primary screen for KDM5B Histone Demethylases FDH-coupled qHTS. Further: nearly all actives have a fitted effect of over 70% in size. The following applies: FDH-coupled NADH fluorescence (FDH is formaldehyde dehydrogenase); series mostly up to 57.7 µM. The method in brief: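 Here, H3K4me3 peptide (12.5 µM in substrate mix) is demethylated by KDM5BΔAP, 200 nM final, after 10 min compound exposure. Formaldehyde product is coupled through FDH (0.25 U/mL in mix) to NADH fluorescence; 30-min ΔRFU feeds dose-response curves.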
For orientation: In qHTS, concentration-response curves come from the screen itself.
On to `Cc1cc(C)c(NC(=O)CN(C)Cc2coc(-c3ccccc3)n2)c(C)c1`, for which the Potency result is “inactive”.

On to `CC1(C)C/C(=N/Nc2ccc([N+](=O)[O-])cc2[N+](=O)[O-])C(C)(C)O1`, for which the Potency entry was “inactive”.

For `O=C(Nc1cc(F)ccc1F)N1CCC2(CC1)Oc1ccccc1C(=O)N2Cc1ccccc1F`, the Potency result is “inactive”.

On to `COc1ccccc1C(=O)N1CCC2(CC1)C(=O)Nc1ccccc12`, for which the Potency result is “inactive”.

On to `C=CCN(CC=C)S(=O)(=O)c1cccc2nsnc12`, for which the Potency result is “inactive”.

With `N#Cc1nc(/C=C/c2ccc(F)cc2)oc1NC1CCCCC1`, the Potency entry is “inactive”.

In the case of `COc1ccc(-c2c3c(=O)n(C)c(=O)n(C)c3c3n2C(C)(C)COC3c2cccc(OC)c2)cc1` (configuration not stated), the Potency entry was “inactive”.

In the case of `COc1ccc2c(COC(=O)c3cc4ccccc4cc3O)cc(=O)oc2c1`, the Potency result is “inactive”.

Consider `COc1ccc(NC(=O)c2c(Cl)cccc2Cl)cc1`, for which the Potency result was “inactive”.

Regarding `Cc1ccc(NC(=O)c2cc3n(n2)CC(c2ccc4c(c2)OCO4)OC3)cc1C` (configuration not stated), the Potency was 35.5 µM (active).

Consider `O=C1NC(C(=O)NCc2ccccn2)Cn2cccc21` (configuration not stated), for which the Potency entry was “inactive”.

Turning to `CCn1c(=O)c2ccnn2c2ccc(C(=O)NC3CCCCC3)cc21`, the Potency is 25.1 µM (active).

With `Cc1cc(NC(=O)CCSc2nnc3c(Cl)cc(C(F)(F)F)cn23)no1`, the Potency result was “inactive”.

Regarding `CN(Cc1ccccc1)C(=O)C1(C)CCCc2cnc(Nc3cccnc3)nc21` (configuration not stated), the Potency entry is “inactive”.

Turning to `Cc1ccccc1CNC(=O)CN1C(=O)C2(CCNCC2)Nc2ccccc21`, the Potency was 14.1 µM (active).

Consider `Cc1cc(=O)oc2c(C)c(OC(=O)CN3C(=O)NC4(CCCC4)C3=O)ccc12`, for which the Potency result is “inactive”.

For the compound `COCCOc1ccc(-c2noc([C@@H]3CCCN3Cc3cccnc3)n2)cn1`, the Potency result is “inactive”.

In the case of `Cc1cccc(C(=O)N2CCCC(C(=O)N3CCN(c4ccccn4)CC3)CCNC(=O)CC2)c1` (configuration not stated), the Potency was 15.8 µM (active).

As for `CN(C)c1ccc(C(=O)NCc2nnc3cc(-c4nc(C5CC5)no4)ccn23)cc1`, the Potency entry is “inactive”.

For the compound `Cc1cc(C)c2nc(SCC(=O)NC(=O)NC(C)(C)C)cc(C)c2c1`, the Potency result is “inactive”.

Turning to `O=C(NCCCNC(=O)c1nc2ccccc2c(=O)[nH]1)c1cccnc1`, the Potency entry was “inactive”.

As to `COc1ccc(-c2c(C)oc3cc(OC(=O)c4ccc5c(c4)OCO5)ccc3c2=O)cc1`, the Potency result was “inactive”.

As for `COC(=O)c1ccc(/C=C2\CCc3c(C)cc(C)cc3C2=O)cc1`, the Potency result is “inactive”.

With `Cc1ccncc1C(=O)N1CCC(Cn2c(C)cnc2-c2cccnc2)CC1`, the Potency result is “inactive”.

For `Cc1ccc(CNC(=O)[C@H](C)NC(=O)[C@@H]2Cc3ccccc3CN2)cc1`, the Potency result is “inactive”.

In the case of `Cc1cccc(C)c1NC(=O)CSc1nc(C)c(C)o1`, the Potency result was “inactive”.

On to `CCOC(=O)C(O)(c1ccc(N(CC)C(=O)Nc2ccc(Cl)cc2)cc1)C(F)(F)F` (configuration not stated), for which the Potency entry was “inactive”.

Take `CC(NC(=O)c1ccc(F)cc1)C12CC3CC(CC(C3)C1)C2` (configuration not stated): the Potency entry is “inactive”.

For the compound `C/C(=N/NC(=S)NCc1ccccc1)c1cccc(C(F)(F)F)c1`, the Potency entry was “inactive”.

With `CCN(CC)c1nc2ccccc2nc1C(=O)Nc1ccccc1C`, the Potency result is “inactive”.

With `CCOc1ccccc1NC(=O)NC1CCCCCCC1`, the Potency entry was “inactive”.

As to `COc1nc2nc(CC3CC3)n(C)c2cc1-c1ccc(CO)cc1`, the Potency was 35.5 µM (active).

As to `COCCn1c(C)cnc1CC1CCN(C(=O)c2ccc(OC)cc2OC)CC1`, the Potency entry was “inactive”.

On to `O=C(Nc1ccc2oc(-c3ccc(F)cc3)nc2c1)c1ccc2c(c1)OCCO2`, for which the Potency result is “inactive”.

For `COc1ccccc1-c1cc(C(=O)NCc2cnn(C)c2)c2c(c1)N(C)CCO2`, the Potency was 28.2 µM (active).

Regarding `Cn1c(CCN2CCCCC2)nc2cc(NC(=O)c3ccccc3Cl)ccc21`, the Potency entry was “inactive”.

In the case of `COc1ccc(Nc2cc(C(=O)N3CCOCC3)c3ccccc3n2)cc1`, the Potency entry is “inactive”.

With `O=C(NCC1CC1)c1ccc(F)cc1`, the Potency result is “inactive”.

Turning to `CCCC(=O)Nc1ccc2c(c1)nc(CCNC(=O)c1ccco1)n2C`, the Potency result is “inactive”.

Consider `Fc1ccc(N2CCCN(CC3[C@H]4CNC[C@@H]34)CC2)cc1` (some centres not stated), for which the Potency entry is “inactive”.

With `CC(=O)NC1(C)CCN(Cc2cnc(-c3ccc4c(ccn4C)c3)s2)CC1`, the Potency was 35.5 µM (active).

For `CCCNC(=O)N1CC(Oc2ccc(-c3nc(C)no3)cc2)C1`, the Potency result was “inactive”.

In the case of `COc1ccc(CNC(=O)NCC(=O)N2CCCCCCNC(=O)CC2c2ccccc2)cc1` (configuration not stated), the Potency result is “inactive”.

As for `CCc1nc2c(c(-c3ccc(Cl)cc3)n1)CCN([S+](=O)([O-])c1cccs1)CC2`, the Potency result is “inactive”.

With `O=C(Nc1ccc2oc(=O)ccc2c1)c1cccc2ccccc12`, the Potency entry was “inactive”.

As to `O=C(NNC(=O)C1CCC1)c1ccccc1`, the Potency result was “inactive”.

As for `Fc1ccc(-c2ccnc3nc(C4CCC4)nn23)cc1`, the Potency is 31.6 µM (active).

In the case of `O=C(NC12CC3CC(CC(C3)C1)C2)c1cccc2ncccc12`, the Potency result was “inactive”.

Regarding `O=C(CCNc1cnc2cnccn12)NC1CCN(Cc2ccccc2)CC1`, the Potency was 22.4 µM (active).

As for `CN(C)C[C@@H]1CN(c2ncccn2)C[C@H]1NC(=O)CCc1ccccc1`, the Potency is 28.2 µM (active).

On to `Cc1cc(NC(=O)COc2c(CO)cc(F)cc2CO)ccc1Br`, for which the Potency entry was “inactive”.

For `CC1CCCCN1CCNC(=O)c1cc2c(s1)-c1ccccc1OC2` (configuration not stated), the Potency entry is “inactive”.

On to `COc1cccc(CN2CCN(C(=O)c3cnc4ccccn4c3=O)CC2=O)c1`, for which the Potency was 28.2 µM (active).

With `CCCn1nc(C(=O)OCc2nc(N)nc(Nc3ccccc3C)n2)c2ccccc2c1=O`, the Potency result was “inactive”.

In the case of `CC1(C)CC(NC(=O)Nc2ccc(OC(F)(F)F)cc2)CC(C)(C)N1`, the Potency entry is “inactive”.

Take `COc1ccc(S(=O)(=O)NCCOc2ccccc2)cc1F`: the Potency result is “inactive”.

With `C=CCCC(CN1CCCC1)Oc1cncc(C(=O)N2CCCC2)n1` (configuration not stated), the Potency was 8.91 µM (active).

Take `COC(=O)COc1cccn2c(=O)c(-c3cc(C)n(-c4ccc(C)cc4C)n3)c(C)nc12`: the Potency is 28.2 µM (active).

Regarding `Cc1ccc(NC(=O)CN(C)C(=O)c2nc(-c3ccccc3)oc2C)cc1`, the Potency result is “inactive”.

With `Cc1nn2c(c1-c1ccccc1Oc1ccccc1)N(C(=O)C(C)C)CCC2`, the Potency entry is “inactive”.

Take `CCOc1cc(CNc2nn[nH]n2)ccc1OCc1ccccc1Cl`: the Potency entry is “inactive”.

`COc1ccc(C(=O)N2CCc3nc(C(C)C)nc(-c4ccc(Cl)cc4)c3CC2)cc1`: the Potency entry is “inactive”.

Turning to `CC1CCCC(NC(=O)c2ccccc2)C1C` (configuration not stated), the Potency result was “inactive”.

For `COCCN1C(=O)c2cccn2CC1CNC(=O)c1cc2ccccc2[nH]1` (configuration not stated), the Potency was 28.2 µM (active).

With `Clc1ccc2[nH]c3c(c2c1)CCCC3`, the Potency result was “inactive”.

In the case of `CCOc1ccc(C2C(C#N)=C(N)N(N(C)C)C3=C2C(=O)CCC3)cc1` (configuration not stated), the Potency result was “inactive”.

On to `CCN(C(=O)Cc1coc2ccc(C)cc12)c1ccccc1`, for which the Potency entry was “inactive”.

Take `Cc1cccc(N2CCN(C(=O)c3cc4n(n3)CC(c3ccc(Cl)cc3)OC4)CC2)c1` (configuration not stated): the Potency result is “inactive”.

As for `O=C(CN1CCN(C(=O)c2ccc3ccccc3n2)CC1)NC1CC1`, the Potency entry was “inactive”.

As for `CCCn1c(CN2CCCCC2)nc2cc(NC(=O)c3cc(OC)c(OC)c(OC)c3)ccc21`, the Potency result was “inactive”.

For the compound `Cc1ccc(-c2noc(-c3cccc(Cl)c3)n2)cc1`, the Potency entry is “inactive”.

For the compound `CCC(C)C(NC(=O)NCc1ccc(C)cc1)C(=O)O` (configuration not stated), the Potency entry is “inactive”.

In the case of `CC1(C(=O)NCC2CCCO2)CCCc2cnc(Nc3ccccc3)nc21` (configuration not stated), the Potency entry was “inactive”.

For the compound `Cc1ccc(F)cc1NC(=O)CCc1c[nH]c2ccccc12`, the Potency entry was “inactive”.

`Cc1ccc(CNC(=O)Cc2cn(C)c3ccccc23)cc1`: the Potency result is “inactive”.

`C=CCNC(=O)c1cn2c(n1)CN(C(=O)c1ccccc1F)CC2`: the Potency result is “inactive”.

As to `O=[S+]1([O-])NCC2(CCCN(Cc3ccncc3)C2)Oc2ncccc21` (configuration not stated), the Potency entry is “inactive”.

As for `COc1ccccc1-c1nc(C(=O)NCc2cccs2)n2ccncc12`, the Potency is 28.2 µM (active).

As for `Cc1cc2oc(=O)cc(CN3CCN(CCc4ccncc4)CC3)c2cc1C`, the Potency result is “inactive”.

In the case of `O=C(NC1CCN(c2cc(-c3ccc(Cl)cc3)[nH]n2)CC1)c1ccccc1F`, the Potency result was “inactive”.

For `CSc1ccc(CN(C)S(=O)(=O)c2ccc3c(c2)OCCCO3)cc1`, the Potency entry is “inactive”.

`O=C(C1CCCC1)N1Cc2ccccc2CC2(CCCCN2CC2CCNCC2)C1` (configuration not stated): the Potency result is “inactive”.

For the compound `O=C(C1NCCc2[nH]cnc21)N1CCc2nnc(-c3ccccc3)n2CC1` (configuration not stated), the Potency result was “inactive”.

Take `CCc1noc(-c2cccn3c(CNC(=O)c4ccncc4)nnc23)n1`: the Potency is 28.2 µM (active).

For the compound `Cn1c(=O)[nH]c(=O)c2c1nc(N1CCNCC1)n2CC(N)=O`, the Potency result was “inactive”.

Turning to `O=C(c1ccc(C(F)(F)F)cc1)N1CCn2c(nn(-c3cccc(Cl)c3)c2=O)C1`, the Potency result was “inactive”.

With `CCCn1nc(C(=O)NCc2cccc(OC)c2)c2ccccc2c1=O`, the Potency result was “inactive”.

On to `O=C(NCc1nnc2ccccn12)C1NCCc2[nH]cnc21` (configuration not stated), for which the Potency result was “inactive”.

On to `Cn1cnnc1-c1cccc(NC(=O)c2ccc3c(c2)OCO3)c1`, for which the Potency entry was “inactive”.

With `O=C(c1ccccc1)c1ccc(C2CC2)cc1`, the Potency entry is “inactive”.

Take `O=C(Nc1ccc(CC23CC4CC(CC(C4)C2)C3)cc1)c1ccc(Cl)cc1Cl`: the Potency result was “inactive”.

With `N#Cc1ccc(CCC(=O)Nc2ccc3ccccc3n2)cc1`, the Potency entry is “inactive”.

For the compound `COc1ccc(C(C)=O)cc1CN1CCN(C/C=C/c2ccccc2)CC1`, the Potency entry was “inactive”.

Consider `COc1ccc(-c2ccnc3nc(CC(C)C)nn23)c(F)c1`, for which the Potency was 28.2 µM (active).

As to `Cc1ccc2c(C)cc(SCC(=O)NC3CC3)nc2c1`, the Potency result is “inactive”.

For the compound `CCCCCCCCOc1ccc(C(=O)c2ccccc2O)c(O)c1`, the Potency entry was “inactive”.

Turning to `CN1CCN(Cc2ccc(Nc3ncc(-c4cccnc4)c4c3OCC4)cc2)CC1`, the Potency entry is “inactive”.

For the compound `COc1ccc(OC)c(NC(=O)c2cc3n(n2)CC(c2ccc(Cl)cc2)OC3)c1` (configuration not stated), the Potency was 25.1 µM (active).

On to `O=C(O)c1cccc(NC(NC(=O)c2cccs2)C(=O)c2ccccc2)c1` (configuration not stated), for which the Potency result is “inactive”.

On to `O=C(NCc1ccccn1)C1c2ccccc2C(=O)N(C2CCCC2)C12CCCC2` (configuration not stated), for which the Potency result was “inactive”.

Turning to `COCCNC(=S)NC1CC(C)(C)NC(C)(C)C1`, the Potency entry is “inactive”.

Consider `Cc1cc(C(=O)N2CCC3(CC2)CC(C(=O)N2CCOCC2)N(C)C3)nn1C` (configuration not stated), for which the Potency result is “inactive”.

In the case of `COc1cccc(-c2cn3c(n2)N(C(=O)Cc2ccccc2)CCC3)c1`, the Potency entry is “inactive”.

In the case of `COCCN1Cc2nc(NCc3ccccc3)ccc2OCC1=O`, the Potency is 35.5 µM (active).

Turning to `Cn1cc(CN2C[C@@H](CO)[C@H](C(=O)NC3CC3)C2)cn1`, the Potency entry is “inactive”.

For `CN(C)c1cccc(-c2cnc(Nc3ccc(N4CCOCC4)cc3)c3c2CCO3)c1`, the Potency is 35.5 µM (active).

Regarding `COc1ccc(NC(=O)Cn2cccc2-c2nc(-c3ccc4c(c3)OCO4)no2)c(OC)c1`, the Potency result was “inactive”.
